# Assay outcomes as filed in PubChem BioAssay.
# S2 tox – Viability Counterscreen for Primary qHTS for Inhibitors of ATXN expression | S2 cells (HEK-293 line with an ATXN2-luciferase reporter) viability, CellTiter-Fluor protease fluorescence, 24 h | Potency, µM (highest dose often 56.7 µM), usual class: cytotoxic | 0.49% of 400,000 active | AID 651635, 2014; further: potency means the concentration at half of the fitted maximal effect; nearly all actives have a fitted effect of over 40% in size
# ATXN2 expr inh – Primary qHTS for Inhibitors of ATXN expression; HEK-293 ATXN2-luciferase reporter, luminescence, 24 h; 0.72% of 360,000 active; Potency, µM (titrated, usually from 57 µM), inactives show at the top dose activity change, negative = inhibition, usual class: inhibitors; AID 1745845, 2022; further: potency means the concentration at half of the fitted maximal effect; on the % scale 0 is the no-effect control and ±100 the full control effect; nearly all actives have a fitted effect of over 55% in size
#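 ATXN2-luciferase reporter cells (luciferase flanked by upstream and downstream ATXN2 gene portions) were treated 24 h at 37 °C with compounds at up to 57 uM. SteadyGlo luminescence gave expression; GF-AFC fluorescence gave viability.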
# PINK1 expr mod – A Quantitative High throughput Screen to Identify Chemical Modulators of PINK1 Expression; AID 624263, 2012; PINK1 immunofluorescence, high-content cytometry, 24 h; 0.2% of 410,000 active; Potency, µM (top dose mostly 76.6 µM), for the others: at the top dose activation (PINK1 increase), usual class: activators; active means well fitted activation curve with a large enough effect; inconclusive means small, poorly fitted or top-dose-only effect; cell line not stated here; further: potency means the concentration at half of the fitted maximal effect; % of control where 0% means no effect; nearly all actives have a fitted effect of over 65% in size
#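 PINK1 protein, normally rapidly degraded, was detected by immunofluorescence after 24 hour compound treatment of a stable cell line. Titration data (5 concentrations) came from laser-scanning cytometry, with CCCP-treated wells as controls.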
# MCF10A rerep – A quantitative high throughput screen for small molecules that induce DNA re-replication in MCF 10a normal breast cells | MCF 10A DNA re-replication, Hoechst nuclear intensity, 48 h | Potency, µM (doses to about 46.1 µM), inactives show at the top dose activity, positive = re-replication, usual class: activators | 2.9% of 350,000 active | AID 624296, 2012; further: potency means the concentration at half of the fitted maximal effect; % of control where 0% means no effect; nearly all actives have a fitted effect of over 50% in size
# SW480 rereplic – A quantitative high throughput screen for small molecules that induce DNA re-replication in SW480 colon adenocarcinoma cells | SW480 DNA re-replication, Hoechst DNA content imaging, 48 h | Potency, µM (top dose mostly 46.1 µM), for inactives: at the highest dose re-replication activation, most hits filed as activators | 1.8% of 340,000 active | AID 624297, 2012; further: potency means the concentration at half of the fitted maximal effect; % of control where 0% means no effect; nearly all actives have a fitted effect of over 55% in size
#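 SW480 cells exposed to compounds for 48 hr at 37 C, 5% CO2, then Hoechst-stained 40 min. Nuclear DNA content imaged by fluorescence scanning (405 nm excitation, 500-530 nm emission); re-replication scored as increased high-intensity nuclei.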
# IL-1B inflam inh – qHTS for Inhibitors of Inflammasome Signaling: IL-1-beta AlphaLISA Primary Screen; AID 743279, 2014; 4.7% of 360,000 active; activity change, % at 57.5 µM; THP-1 LPS/ATP IL-1B secretion, AlphaLISA, 16 h; active compounds read low; in the data active means activity change below about -50%; inconclusive means mostly about -30% to -49%; further: on the % scale 0 is the no-effect control and ±100 the full control effect
#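 THP-1 cells pretreated 1 hr with compounds (up to 57.5 uM final), then stimulated with LPS (250 ng/mL final) plus ATP (1.25 mM final); secreted IL-1B measured by AlphaLISA after 16 hr, decreased signal indicating inhibition.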
# Numbers without * were called inactive; i = inactive; ? = inconclusive; nt = no result given; [ ] = another dose, or the depositor's remark. Most compounds without a hit are left out; they make up all but 7.1% or so of the library. Unless noted, the call rests on the fitted dose curve; in most records, active means well fitted curve in the direction sought with a large enough effect; inconclusive means small, poorly fitted or top-dose-only effect, or another doubt; inactive means no such curve, though single readings can be large; an effect the other way counts as inactive or inconclusive.
SMILES,S2 tox,ATXN2 expr inh,PINK1 expr mod,MCF10A rerep,SW480 rereplic,IL-1B inflam inh
C=CCNC(=O)/C(C#N)=C/c1ccccc1Cl,i,-19%,-1%,12%,-140%,-58*
CCCCCNC(=O)C(c1ccnc2ccccc12)n1c(=O)c(-c2cc3ccccc3[nH]2)nc2ccccc21 (centres undefined),nt,nt,nt,nt,nt,-12
O=C(/C=C/c1ccc([N+](=O)[O-])s1)N1CCCCC1,?,?,?,?,5.8µM*,-90*
Cc1ccc(-n2ncc(C(=O)Nc3ccc4c(c3)OCCO4)c2C2CCN(C(=O)OC(C)(C)C)CC2)cc1C,nt,nt,-1%,nt,nt,nt
COc1cc(/C=C/C(=O)c2ccc(C)c([N+](=O)[O-])c2)cc(OC)c1O,i,?,-2%,9.2µM*,nt,?
COc1ccc2noc3c2c1C(=O)c1ccccc1-3,nt,nt,10%,-2%,13%,?
Cc1cc(C)c2c(=O)c3c(oc2c1)C(=O)N(Cc1ccc(F)cc1)C3c1cccc(O)c1 (centres undefined),?,?,2%,nt,nt,nt
COc1ccccc1S(=O)(=O)N(C)C[C@@H]1OCc2cnnn2CCCC(=O)N([C@@H](C)CO)C[C@H]1C,i,4%,0%,nt,nt,-9
Fc1cccc(Nc2ncnc3[nH]ncc23)c1,i,-17%,1%,4.1µM*,-25%,50
CCOC(=O)c1cc(-c2ccc(C)cc2)nn1Cc1ccccc1,i,56%,9%,nt,nt,nt
COc1ccc(S(=O)(=O)NCc2ccccn2)cc1NC(=O)c1ccccc1,?,-14%,9%,21µM*,9.2µM*,33
O=C(c1cc(C2CC2)nn1-c1ccccc1)N1CCN(c2ncc(C(F)(F)F)cc2Cl)CC1,i,3%,14%,13µM*,-2%,-10
CC(=O)Nc1ccc(CN2C(=O)C(C)ON=C2c2ccccc2-c2ccco2)cc1 (centres undefined),i,2%,2%,nt,nt,0
Cc1cc(C)c(C)c(OC(=O)c2sc(Cl)nc2C)c1,22µM*,20µM*,-2%,?,?,-104*
Cc1oc(-c2ccc(C(=O)NCc3ccccc3F)cc2)nc1COc1ccccc1,i,-21%,8%,nt,nt,nt
COc1ccc(C(=O)CSc2nn3c(=O)c(C(C)(C)C)nnc3s2)cc1,i,-24%,-2%,?,7%,-58*
N#C/C(=C/c1ccc(N2CCOCC2)o1)c1ccc(Cl)cc1,i,-22%,13µM*,-7%,-8%,-78*
COc1ccccc1C(=O)Nc1nc(-c2ccc(S(=O)(=O)N3CCOCC3)cc2)cs1,?,14µM*,3%,?,7%,?
CC(C)C[C@@H](CNC(=O)OC(C)(C)C)NC(=O)c1nc[nH]c1C(=O)N[C@@H](CC(C)C)C(=O)CNC[C@H](CC(C)C)NC(=O)c1nc[nH]c1C(=O)N[C@@H](Cc1c[nH]c2ccccc12)C(=O)OC(C)(C)C,i,4%,2%,-12%,2%,-3
CCOc1ncccc1C(=O)N1CCN(C(c2ccccc2)c2ccccc2)CC1,?,-31%,-1%,?,0%,-90*
O=C(O)c1ccc(-c2nc(-c3ccccc3)c(-c3ccccc3)[nH]2)cc1,i,-4%,0%,16µM*,-7%,44
CC1CCN(Cc2c(C(=O)N/N=C/c3cc(Br)ccc3O)nnn2-c2nonc2N)CC1,?,?,3%,2%,?,110
OC(c1cccnc1)c1ccc2c(c1)CN(Cc1cccc3c1OCO3)CCO2 (centres undefined),i,nt,0%,nt,nt,nt
O=C(c1ccccc1)N1CCN(c2ncnc3c2cnn3-c2ccccc2)CC1,i,9%,-2%,-6%,-1%,3
CCCNCC(O)Cn1c2ccccc2n2c(=O)cc(C)c(C#N)c12 (centres undefined),?,-13%,19%,0%,0%,-24
SMILES,S2 tox,ATXN2 expr inh,PINK1 expr mod,MCF10A rerep,SW480 rereplic,IL-1B inflam inh
CCOC(=O)c1sc(=S)n(C)c1NC(=O)c1cccc(Br)c1,i,?,40µM*,?,-3%,-13
CCn1c2ccccc2c(=O)c2ccccc21,nt,-8%[11.3 µM],-2%,23µM*,23µM*,-14
c1ccc(Nc2nc(N3CCNCC3)nc(N3CCOCC3)n2)cc1,i,-12%,3%,?,?,-63*
C/C=C(\C)C(=O)NCCN1Cc2ccccc2OC(c2ccccc2OC)C1 (centres undefined),i,nt,-1%,nt,nt,nt
COc1ccc(S(=O)(=O)c2c(O)c3ccc(C(=O)NCc4ccccc4)cc3[nH]c2=O)cc1,i,3%,1%,nt,nt,nt
Cc1nc(N2CCCCCC2)c2ccccc2n1,nt,nt,1%,-3%,-4%,66
CSc1nc(SCCO)c2sc3nc(-c4ccco4)c4c(c3c2n1)CC(C)(C)OC4,i,3%,18%,13µM*,5%,0
COc1ccc(OCCCCn2c(C3CC(=O)N(c4cccc(Cl)c4)C3)nc3ccccc32)cc1 (centres undefined),?,-33%,3%,nt,nt,nt
COc1ccc2c(c1)CC/C(=C/c1cc(OC)c(OC)c(OC)c1)C2=O,i,?,2%,?,4%,-85*
Cn1cnnc1Sc1nc([N+](=O)[O-])nn1C,i,nt,0%,2%,-116%,10
O=C(O)CCn1cc(C2CC(c3ccccc3)=NN2c2ccccc2)c(-c2ccccc2)n1 (centres undefined),i,-1%,-1%,12µM*,23µM*,10
COc1ccc(C2(C(=O)NCC3Cc4cccc(-c5cccnc5)c4O3)CCCC2)cc1 (centres undefined),i,nt,0%,nt,nt,nt
